Our source for the composite z-score values is PubChem BioAssay.

This assay addresses Carbonic anhydrase 2 (Homo sapiens) (UniProt P00918). Briefly: compounds binding carbonic anhydrase 2 – biochemical, small-molecule microarray, Alexa647-labelled CAII, profiling panel (AID 1122). The note with it: CAII-A647 binding fluorescence, higher = more signal.
Consider `COCCOC(=O)N1C(=O)[C@@]2(c3cc(C#CC4(O)CCCCCC4)ccc31)[C@H](C(=O)N1CCCCCCC1)[C@H]1C(=O)O[C@H](c3ccccc3)[C@H](c3ccccc3)N1[C@@H]2c1ccc(O)cc1`, for which the composite z-score is 0.485.

The molecule `C=CCC(OC(C)=O)[C@@H]1[C@@H](N(Cc2cc3ccccc3o2)C(=O)Cc2ccc(F)cc2)c2cc(OCCCO)ccc2N1C(=O)c1ccc(-c2ccccc2)cc1` (some centres not stated) had a composite z-score of -0.309.

`O=C(CS)NCCCCCNC(=O)[C@H]1C[C@H]2C(=O)N[C@@H](Cc3ccccc3)C(=O)N2[C@H]1c1ccc(O)cc1`: the composite z-score was determined as 0.436.

Take `CO[C@H]1COC(=O)CC=C[C@@H](C)COC(=O)[C@@H](C)NC(=O)CC=C[C@@H]1C`: the composite z-score is -0.681.

The molecule `CCC(=O)[C@]12O[C@@]3([C@@H]4C(=O)OCC[C@@H]41)N(Cc1ccccc1)C(C)=C(C(=O)OC)[C@@H](c1ccccc1)N3C2=O` had a composite z-score of 0.463.

`C[C@]1(C(=O)NCCN2CCOCC2)c2ccccc2C(=O)N(Cc2ccccc2)[C@H]1c1ccc(CO)cc1` had a composite z-score of 0.733.

As to `CC[C@H]1C2=C3C(CC[C@H]4C(OC)OC[C@](C)([C@@H]34)N(C(=O)OC(C)(C)C)C2)C(CO)C1CO` (some centres not stated), the composite z-score worked out at 0.486.

With `O=C1c2ccccc2[C@@]2(Cc3ccccc3N(CC(F)(F)F)C2=O)[C@H](c2ccc(CO)cc2)N1C1CCCCC1`, the composite z-score turned out to be 0.807.

In the case of `C=C(C(=O)CC[C@H](OC(=O)c1ccccc1-c1ccccc1C(=O)O)c1ccc(CO)o1)C(C)C`, the composite z-score came out at 0.368.

With `CC1=C([C@H](O)CCc2ccccc2)[C@H](CO)[C@@H]2C(=O)N(Cc3ccccc3)C(=O)[C@@H]2C1`, the composite z-score amounted to 0.347.

With `O=C1O[C@H](c2ccccc2)[C@H](c2ccccc2)N2[C@H]1[C@@H](C(=O)NC[C@H](O)c1ccccc1)[C@]1(C(=O)Nc3ccc(C#CC4=CCCCC4)cc31)[C@H]2c1ccc(OCCO)cc1`, the composite z-score was found to be 0.522.

The molecule `COc1cc(Cc2cc3c(c(CCc4ccccc4)n2)[Si](C(C)C)(C(C)C)OC3)cc(OC)c1OC` registered a composite z-score of 0.0001.

In turn, `CO[C@H]1O[C@H](CO)[C@@H](OC(=O)CCc2ccccc2)[C@@H]2OC(=O)[C@H](Cc3cccc(Br)c3)C/C=C/C[C@@H](Cc3cccc(Br)c3)C(=O)O[C@@H]12` displayed a composite z-score of 0.76.

Molecule `Cc1ccc(S[C@]2(C(=O)NCCCN(C)C)CC(=O)N(C3CCCCC3)[C@@H]2c2ccc(CO)cc2I)cc1` had a composite z-score of 0.442.

Molecule `COC(=O)[C@@]1(Cc2ccccc2CN=[N+]=[N-])N=C(c2ccc(OCCCO)cc2)O[C@H]1c1ccccc1N=[N+]=[N-]` yielded a composite z-score of 0.569.

On to `CO[C@@H]1COC(=O)[C@H](C)NC(=O)CC=C[C@@H](C)[C@H](OC)COC(=O)[C@H](C)NC(=O)CC=C[C@H]1C`, for which the composite z-score is -0.305.

Take `COCCOC(=O)N1C(=O)[C@@]2(c3cc(C#CCNC(N)=O)ccc31)[C@H](c1ccc(OCCO)cc1)N1[C@H](c3ccccc3)[C@H](c3ccccc3)OC(=O)[C@H]1[C@@H]2C(=O)Nc1nc2ccccc2s1`: the composite z-score came to 0.277.

The molecule `C=CC[C@@]1(C(=O)N2CCOCC2)N=C(c2ccc(OCCCO)cc2)O[C@@H]1c1ccccc1` returned a composite z-score of 0.716.

For `COc1cc2c(cc1OC)CN(C(=O)[C@H]1[C@@H]3C(=O)O[C@@H](c4ccccc4)[C@@H](c4ccccc4)N3[C@@H](c3ccc(O)cc3)[C@]13C(=O)Nc1ccc(C#CC4(O)CCCCCC4)cc13)CC2`, the composite z-score came out at 0.774.

In turn, `O=C/C=C/c1ccccc1Cl` registered a composite z-score of 0.408.

The molecule `C=CCC(OC(C)=O)[C@@H]1[C@@H](N(Cc2cccc3ccccc23)C(=O)Cc2ccc(F)cc2)c2cc(OCCCO)ccc2N1C(=O)Cc1ccc2ccccc2c1` (some centres not stated) returned a composite z-score of -0.117.

`CC(=O)NCCCC[C@@H]1NC(=O)[C@@H]2C[C@H](C(=O)NCCCCCNC(=O)CS)[C@H](c3ccc(O)cc3)N2C1=O` displayed a composite z-score of 0.497.

Consider `C[N+](C)(C)CCCCNC(=O)[C@@H]1C[C@@H]2C(=O)N3CCC[C@H]3C(=O)N2[C@@H]1c1cccc(OCCO)c1`, for which the composite z-score stood at 0.678.

On to `O=C(NCC(O)CO)[C@]1(Cc2ccccc2)N=C(c2ccc(OCCCO)cc2)O[C@@H]1c1ccccc1` (some centres not stated), for which the composite z-score came out at 0.366.

For the molecule `COC(=O)Cn1c(C(=O)N2CCCC2)cc2c1C[C@H]1CN(C(=O)c3ccccc3)[C@@](Cc3ccccc3)(C(=O)OC)[C@@H]21`, the composite z-score is 0.752.

`CCOC(=O)[C@H]1C/C=C/C[C@H](C(=O)OCC)C(=O)O[C@H]2[C@@H](OC)O[C@H](CO)[C@@H](OC(=O)Nc3ccc(Br)cc3)[C@@H]2OC1=O` had a composite z-score of 0.516.

In turn, `CO[C@@H]1COC(=O)[C@@H]2CCCN2C(=O)CC=C[C@@H](C)[C@H](OC)COC(=O)[C@@H]2CCCN2C(=O)CC=C[C@H]1C` gave a composite z-score of -0.439.
